{
  "source": "the supplement of paper PMC11732987",
  "about": "“Enantioselective OTUD7B fragment discovery through chemoproteomics screening and high-throughput optimisation” (Communications Chemistry, 2025)",
  "test_in_all_cases": "log2 ratio of Biotin-Ahx-Ub-VS probe labelling (fragment/DMSO); higher = less target engagement (more negative = stronger competition), active = hit call of the paper (q ≤ 0.05, log2 ratio ≤ -1)",
  "details_in_all_cases": "compound concentration: 200 uM; treatment time: 3 h",
  "key": {"OTUD6B": {"molecular_target": "T1, OTUD6B (UniProt Q8N6M0)", "T1 sequence (whole entry)": "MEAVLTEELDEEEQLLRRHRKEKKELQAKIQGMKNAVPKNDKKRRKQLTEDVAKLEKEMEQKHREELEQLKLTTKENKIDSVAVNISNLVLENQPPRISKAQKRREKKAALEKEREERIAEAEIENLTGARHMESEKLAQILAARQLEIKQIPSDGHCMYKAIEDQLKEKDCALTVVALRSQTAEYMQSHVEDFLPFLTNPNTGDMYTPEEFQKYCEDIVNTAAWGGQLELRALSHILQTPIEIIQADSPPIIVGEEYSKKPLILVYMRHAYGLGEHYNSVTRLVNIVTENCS", "procedure,_shortened": "(§1)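 HEK293T lysate (495 µg per sample, in Tris/CHAPS/IGEPAL buffer with protease inhibitors) was exposed in triplicate for 3 h to fragment at 200 µM or to vehicle, then to Biotin-Ahx-Ub-VS at 0.5 µM final for 1 h. Labelled DUBs were enriched on NeutrAvidin, digested with LysC and trypsin, and analysed by diaPASEF LC-MS/MS. Spectronaut label-free quantities were normalised to the global median, and values are average log2 ratios of fragment over vehicle from an unpaired t-test. Only proteins with ≥2 unique peptides were used.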"}, "OTUD7B": {"molecular_target": "T2, OTUD7B (UniProt Q6GQQ9)", "T2 sequence (whole entry)": "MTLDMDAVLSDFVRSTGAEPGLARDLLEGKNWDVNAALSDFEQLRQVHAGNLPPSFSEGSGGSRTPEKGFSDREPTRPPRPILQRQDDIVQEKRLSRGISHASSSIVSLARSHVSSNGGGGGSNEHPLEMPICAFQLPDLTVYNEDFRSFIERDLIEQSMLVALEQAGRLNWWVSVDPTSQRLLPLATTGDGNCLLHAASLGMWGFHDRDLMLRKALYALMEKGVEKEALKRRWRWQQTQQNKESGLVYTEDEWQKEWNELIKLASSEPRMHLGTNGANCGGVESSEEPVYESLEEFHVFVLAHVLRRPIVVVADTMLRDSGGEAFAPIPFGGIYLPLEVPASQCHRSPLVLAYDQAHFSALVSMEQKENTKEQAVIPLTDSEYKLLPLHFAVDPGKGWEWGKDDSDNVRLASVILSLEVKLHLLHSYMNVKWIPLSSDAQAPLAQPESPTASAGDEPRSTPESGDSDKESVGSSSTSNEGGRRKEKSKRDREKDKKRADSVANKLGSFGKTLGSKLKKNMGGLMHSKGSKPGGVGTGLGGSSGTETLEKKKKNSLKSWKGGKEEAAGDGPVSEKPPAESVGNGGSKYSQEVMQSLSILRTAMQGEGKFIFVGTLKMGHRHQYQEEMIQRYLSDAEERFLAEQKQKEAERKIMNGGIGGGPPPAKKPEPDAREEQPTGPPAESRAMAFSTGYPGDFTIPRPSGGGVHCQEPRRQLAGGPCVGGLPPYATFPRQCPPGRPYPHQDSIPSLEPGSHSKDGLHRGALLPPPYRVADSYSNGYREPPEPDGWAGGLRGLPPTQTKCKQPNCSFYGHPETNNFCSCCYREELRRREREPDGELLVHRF", "procedure,_shortened": "as §1"}, "PRPF8": {"molecular_target": "PRPF8 (UniProt Q6P2Q9)", "procedure,_shortened": "as §1"}, "PSMD7": {"molecular_target": "T3, PSMD7 (UniProt P51665)", "T3 sequence (whole entry)": "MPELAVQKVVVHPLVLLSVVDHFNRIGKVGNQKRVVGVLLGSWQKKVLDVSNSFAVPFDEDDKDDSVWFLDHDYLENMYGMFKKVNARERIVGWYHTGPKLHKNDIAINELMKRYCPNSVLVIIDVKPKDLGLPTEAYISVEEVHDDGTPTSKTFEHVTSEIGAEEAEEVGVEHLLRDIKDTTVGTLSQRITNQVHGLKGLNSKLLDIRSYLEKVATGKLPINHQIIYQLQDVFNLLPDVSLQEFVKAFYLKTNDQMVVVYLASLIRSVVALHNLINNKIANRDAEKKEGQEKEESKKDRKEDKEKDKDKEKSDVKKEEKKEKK", "procedure,_shortened": "as §1"}, "UCHL1": {"molecular_target": "UCHL1 (UniProt P09936)", "sequence (P09936 whole entry, looked up)": "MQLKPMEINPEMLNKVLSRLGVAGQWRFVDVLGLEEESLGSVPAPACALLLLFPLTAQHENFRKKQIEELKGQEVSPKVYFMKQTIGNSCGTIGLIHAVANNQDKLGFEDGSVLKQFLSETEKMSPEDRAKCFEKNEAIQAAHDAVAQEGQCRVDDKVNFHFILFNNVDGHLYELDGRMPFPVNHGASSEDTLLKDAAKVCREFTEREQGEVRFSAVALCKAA", "procedure,_shortened": "as §1"}, "UCHL3": {"molecular_target": "T4, UCHL3 (UniProt P15374)", "T4 sequence (whole entry)": "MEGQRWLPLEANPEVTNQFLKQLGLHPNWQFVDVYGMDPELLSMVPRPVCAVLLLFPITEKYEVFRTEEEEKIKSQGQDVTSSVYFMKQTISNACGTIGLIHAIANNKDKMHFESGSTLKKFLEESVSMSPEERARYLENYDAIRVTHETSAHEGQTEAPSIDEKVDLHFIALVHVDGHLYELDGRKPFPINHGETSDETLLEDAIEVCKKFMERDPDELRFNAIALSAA", "procedure,_shortened": "as §1"}, "UCHL5": {"molecular_target": "T5, UCHL5 (UniProt Q9Y5K5)", "T5 sequence (whole entry)": "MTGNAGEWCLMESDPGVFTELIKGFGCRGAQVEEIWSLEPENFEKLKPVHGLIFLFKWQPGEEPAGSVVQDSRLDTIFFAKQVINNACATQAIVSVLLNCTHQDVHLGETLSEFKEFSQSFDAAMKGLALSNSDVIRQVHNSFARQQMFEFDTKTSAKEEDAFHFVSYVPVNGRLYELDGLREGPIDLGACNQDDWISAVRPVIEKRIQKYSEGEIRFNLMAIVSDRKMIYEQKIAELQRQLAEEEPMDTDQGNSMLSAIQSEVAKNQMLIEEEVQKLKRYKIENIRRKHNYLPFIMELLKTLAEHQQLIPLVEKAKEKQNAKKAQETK", "procedure,_shortened": "as §1"}, "USP10": {"molecular_target": "USP10 (UniProt Q14694)", "sequence (Q14694 whole entry)": "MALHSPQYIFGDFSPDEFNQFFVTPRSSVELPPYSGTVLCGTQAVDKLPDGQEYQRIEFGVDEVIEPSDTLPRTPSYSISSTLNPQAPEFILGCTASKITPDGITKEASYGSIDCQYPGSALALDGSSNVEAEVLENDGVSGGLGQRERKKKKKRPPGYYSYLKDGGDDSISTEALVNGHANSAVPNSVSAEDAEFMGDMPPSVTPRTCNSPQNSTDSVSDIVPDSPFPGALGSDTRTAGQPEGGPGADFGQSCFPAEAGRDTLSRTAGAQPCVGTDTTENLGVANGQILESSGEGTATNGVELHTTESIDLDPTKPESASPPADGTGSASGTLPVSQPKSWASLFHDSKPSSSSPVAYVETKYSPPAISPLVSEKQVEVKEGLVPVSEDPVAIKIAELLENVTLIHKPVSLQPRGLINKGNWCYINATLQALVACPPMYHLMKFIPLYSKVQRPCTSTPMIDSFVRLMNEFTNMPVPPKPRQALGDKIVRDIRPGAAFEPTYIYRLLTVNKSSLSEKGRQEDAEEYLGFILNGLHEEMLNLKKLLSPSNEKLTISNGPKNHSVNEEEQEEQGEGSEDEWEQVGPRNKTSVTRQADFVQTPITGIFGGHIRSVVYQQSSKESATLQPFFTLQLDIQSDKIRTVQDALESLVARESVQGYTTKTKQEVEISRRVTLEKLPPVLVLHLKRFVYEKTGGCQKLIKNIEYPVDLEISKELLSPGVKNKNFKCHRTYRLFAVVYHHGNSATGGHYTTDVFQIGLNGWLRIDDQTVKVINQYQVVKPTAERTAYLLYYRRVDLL", "procedure,_shortened": "as §1"}, "USP15": {"molecular_target": "T6, USP15 (UniProt Q9Y4E8)", "T6 sequence (whole entry)": "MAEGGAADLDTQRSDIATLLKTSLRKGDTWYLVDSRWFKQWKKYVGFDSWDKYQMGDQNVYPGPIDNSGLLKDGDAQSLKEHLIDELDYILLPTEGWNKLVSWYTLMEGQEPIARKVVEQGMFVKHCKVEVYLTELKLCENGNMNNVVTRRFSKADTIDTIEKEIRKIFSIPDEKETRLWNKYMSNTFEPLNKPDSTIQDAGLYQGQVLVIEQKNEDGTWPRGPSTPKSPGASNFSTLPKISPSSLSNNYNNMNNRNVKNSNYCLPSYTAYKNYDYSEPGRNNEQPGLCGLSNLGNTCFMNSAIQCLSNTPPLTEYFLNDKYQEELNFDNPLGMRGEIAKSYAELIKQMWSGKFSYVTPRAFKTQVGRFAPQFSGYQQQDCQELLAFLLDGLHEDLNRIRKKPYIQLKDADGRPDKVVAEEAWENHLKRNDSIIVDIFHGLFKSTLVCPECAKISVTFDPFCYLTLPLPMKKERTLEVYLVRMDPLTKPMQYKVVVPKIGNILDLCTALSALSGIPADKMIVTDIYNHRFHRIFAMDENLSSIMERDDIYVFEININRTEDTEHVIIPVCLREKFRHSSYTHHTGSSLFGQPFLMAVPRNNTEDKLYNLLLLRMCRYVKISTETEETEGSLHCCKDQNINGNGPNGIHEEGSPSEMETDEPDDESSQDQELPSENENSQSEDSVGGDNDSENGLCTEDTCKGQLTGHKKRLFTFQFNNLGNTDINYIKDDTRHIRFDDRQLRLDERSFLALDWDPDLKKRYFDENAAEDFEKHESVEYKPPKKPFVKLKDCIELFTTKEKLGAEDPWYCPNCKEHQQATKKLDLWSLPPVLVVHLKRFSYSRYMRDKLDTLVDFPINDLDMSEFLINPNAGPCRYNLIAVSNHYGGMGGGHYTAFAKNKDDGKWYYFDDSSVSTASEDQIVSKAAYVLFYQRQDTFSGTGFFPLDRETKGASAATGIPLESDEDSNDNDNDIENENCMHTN", "procedure,_shortened": "as §1"}, "USP16": {"molecular_target": "USP16 (UniProt Q9Y5T5)", "sequence (Q9Y5T5 whole entry, looked up)": "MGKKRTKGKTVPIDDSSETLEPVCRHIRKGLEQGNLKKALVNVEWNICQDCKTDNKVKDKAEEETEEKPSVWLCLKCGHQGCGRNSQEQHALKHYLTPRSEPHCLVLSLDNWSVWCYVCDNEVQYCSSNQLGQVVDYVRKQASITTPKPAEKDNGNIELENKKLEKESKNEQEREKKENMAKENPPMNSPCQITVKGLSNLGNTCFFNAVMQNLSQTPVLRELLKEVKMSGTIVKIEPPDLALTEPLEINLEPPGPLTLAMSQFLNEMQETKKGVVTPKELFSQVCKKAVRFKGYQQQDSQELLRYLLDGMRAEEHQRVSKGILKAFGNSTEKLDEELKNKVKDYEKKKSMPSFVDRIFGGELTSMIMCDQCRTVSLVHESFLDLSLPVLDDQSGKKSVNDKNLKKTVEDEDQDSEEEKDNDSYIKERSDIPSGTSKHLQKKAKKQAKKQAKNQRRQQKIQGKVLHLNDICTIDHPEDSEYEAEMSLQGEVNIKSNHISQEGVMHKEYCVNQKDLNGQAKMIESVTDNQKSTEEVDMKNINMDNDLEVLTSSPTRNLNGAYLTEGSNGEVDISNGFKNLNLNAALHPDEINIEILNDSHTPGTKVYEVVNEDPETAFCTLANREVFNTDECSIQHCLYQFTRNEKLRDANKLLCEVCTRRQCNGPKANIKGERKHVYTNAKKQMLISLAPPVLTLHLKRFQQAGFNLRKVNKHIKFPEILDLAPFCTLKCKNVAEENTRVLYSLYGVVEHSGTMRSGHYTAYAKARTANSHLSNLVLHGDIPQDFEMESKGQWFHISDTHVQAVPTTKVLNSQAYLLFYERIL", "procedure,_shortened": "as §1"}},
  "note": "Unmarked numbers belong to inactive results.",
  "data": [
    {"smiles": "COCC1C=CCCN1C(=O)CCl", "note": "(stereo not given)", "values": [
      {"measurement": "log2 ratio of Biotin-Ahx-Ub-VS probe labelling", "setting": "OTUD6B", "value": -0.121},
      {"measurement": "log2 ratio of Biotin-Ahx-Ub-VS probe labelling", "setting": "OTUD7B", "value": -0.466},
      {"measurement": "log2 ratio of Biotin-Ahx-Ub-VS probe labelling", "setting": "PRPF8", "value": -0.181},
      {"measurement": "log2 ratio of Biotin-Ahx-Ub-VS probe labelling", "setting": "PSMD7", "value": -0.134},
      {"measurement": "log2 ratio of Biotin-Ahx-Ub-VS probe labelling", "setting": "UCHL1", "value": "-1.94 (active)"},
      {"measurement": "log2 ratio of Biotin-Ahx-Ub-VS probe labelling", "setting": "UCHL3", "value": -0.0426},
      {"measurement": "log2 ratio of Biotin-Ahx-Ub-VS probe labelling", "setting": "UCHL5", "value": -0.167},
      {"measurement": "log2 ratio of Biotin-Ahx-Ub-VS probe labelling", "setting": "USP10", "value": -0.0693},
      {"measurement": "log2 ratio of Biotin-Ahx-Ub-VS probe labelling", "setting": "USP15", "value": -0.145},
      {"measurement": "log2 ratio of Biotin-Ahx-Ub-VS probe labelling", "setting": "USP16", "value": -0.0544}
    ]}
  ]
}
